Assay results published in PubChem BioAssay (Tox21).
Where “and” joins values, the source holds several entries; their conditions need not be identical. Identical values can stand only once. Inconclusive results are not listed. A call without a number means that no potency is given here. Some compounds were tested as several samples or in several runs, with calls that do not always agree. Calls of active or inactive are those of the source. Unless noted, calls follow the shape of the dose curve; as a rule, active = well fitted curve in the direction sought with a large enough effect in the repeat runs; inconclusive = weak or mixed curves; inactive = no such curve, though single readings can be large; an effect the other way counts as inactive or inconclusive.

Columns and labels:
[1] = qHTS assay to identify small molecule agonists of the hypoxia (HIF-1) signaling pathway - cell viability counter screen (AID 1224844; calls by dose curve; also: nearly all actives have a fitted effect of over 50% in size; also: potency is read from the fitted curve at half-maximal effect)
Procedure, shortened: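 In this counter screen, HRE-bla ME-180 cell viability after 17 hrs of compound exposure at 37C was read by CellTiter-Glo luminescence, multiplexed with the beta-lactamase reporter measurement.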

[2] = qHTS assay to identify small molecule agonists of the hypoxia (HIF-1) signaling pathway (AID 1224846; active = well fitted activation curve with a large enough effect in the signal ratio in the repeat runs, not every such curve was filed as active; the % refers to the signal ratio)
Procedure, shortened: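 ME-180 HRE-bla reporter cells; compounds in DMSO, 17 h at 37C; read-out beta-lactamase via CCF4-AM FRET.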

[3] = qHTS assay to identify small molecule agonists of H2AX - cell viability counter screen (AID 1224847; calls by dose curve; also: nearly all actives have a fitted effect of over 30% in size; also: potency is read from the fitted curve at half-maximal effect)
Procedure, shortened: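 CHO-K1 cells plated overnight at 37C, then exposed 3 h at 37C to compounds at 15 concentrations (0.76% DMSO final). Viability by CellTiter-Glo luminescence after 30 min at room temperature.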

[4] = qHTS RealTime-Glo MT Cell Viability Assay in HEK293 cells - 32 hour (AID 1224868); also: nearly all actives have a fitted effect of over 50% in size; also: potency is read from the fitted curve at half-maximal effect
Procedure, shortened: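 Tox21 10K qHTS, HEK293, 600 cells/well, RealTime-Glo reagent co-dispensed with cells; 5 h preincubation, compound by pintool, 37 C, luminescence at 0–40 h.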

[5] = A CellTox Green Cytotoxicity Assay to monitor cytotoxicity in HEK293 cells - 0 hour (AID 1224869); also: nearly all actives have a fitted effect of over 50% in size; also: potency is read from the fitted curve at half-maximal effect
Procedure, shortened: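 Real-time, in one plate: 600 HEK293 cells/well with dead-cell DNA dye, pinned compound after 5 h, 37 C incubation over 40 h; viable cells give no appreciable fluorescence.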

[6] = qHTS RealTime-Glo MT Cell Viability Assay in HepG2 cells - 40 hour (AID 1224870); also: nearly all actives have a fitted effect of over 50% in size; also: potency is read from the fitted curve at half-maximal effect
Procedure, shortened: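 HepG2 cells (600/well) mixed with RealTime-Glo MT reagent, settled 5 h at 37 C/5% CO2 before compound addition. Nonlytic NanoLuc luminescence from viable-cell prosubstrate reduction read repeatedly during 40 h treatment at 37 C.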

[7] = qHTS assay to identify small molecule agonists of H2AX (AID 1224845; active = well fitted activation curve with a large enough effect in the signal ratio in the repeat runs, not every such curve was filed as active; the % refers to the signal ratio; also: potency is read from the fitted curve at half-maximal effect)
Procedure, shortened: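 Wild-type CHO-K1 cells, plated overnight, exposed 3hr at 37C to 15 concentrations (0.76% DMSO final). Lysed, then HTRF anti-pH2AX (S139) cryptate and anti-H2AX-d2 antibodies, 24 hr room temperature; 665/620 nm emission read.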

[8] = qHTS RealTime-Glo MT Cell Viability Assay in HepG2 cells - 24 hour (AID 1224867); also: nearly all actives have a fitted effect of over 50% in size; also: potency is read from the fitted curve at half-maximal effect
Procedure, shortened: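 Cells + NanoLuc/prosubstrate dispensed (600 cells/well) → 5 h at 37 C/5% CO2 → compounds in DMSO transferred → 40 h incubation at 37 C, luminescence read at 0, 8, 16, 24, 32, 40 h.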

[9] = qHTS assay to identify small molecule antagonists of the estrogen related receptor (ERR) signaling pathway from Tox21 library (AID 1224848); also: nearly all actives have a fitted effect of over 50% in size; also: potency is read from the fitted curve at half-maximal effect
Procedure, shortened: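 Compounds dissolved in DMSO are pin-transferred onto ERR reporter cells (2,000 per well) that have settled for 6 h at 37 C. Plates then incubate 18 h at 37 C before ONE-Glo luciferase reagent and a luminescence read 30 min later.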

[10] = qHTS assay to identify small molecule agonists of the estrogen related receptor (ERR) signaling pathway from Tox21 library (AID 1224849; calls by dose curve; also: nearly all actives have a fitted effect of over 15% in size); conditions: ERR reporter cell line, ONE-Glo luciferase, 18 h; at 92.4 µM (top of the series) unless noted
Procedure, shortened: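 Luciferase activity in ERR pathway reporter cells served as the agonist readout; exposure lasted 18 h at 37 C, with ONE-Glo detection after 30 min at room temperature.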

| SMILES | Potency [1] | Potency [2] | Potency [3] | Potency [4] | Potency [5] | Potency [6] | Potency [7] | Potency [8] | Potency [9] | activity change, positive = activation [10] |
| --- | --- | --- | --- | --- | --- | --- | --- | --- | --- | --- |
| CN(C)c1ccc(N)cc1 | inactive | inactive | 87.6 µM (active) | 24 µM (active) | inactive | inactive |  |  |  |  |
| [Cl][Hg][c]1ccccc1 | 1.38 µM (active) |  | 7.13 µM (active) | 1.1 µM (active) | inactive | 3.09 µM (active) | inactive | 2.75 µM (active) |  |  |
| CCOP(=S)(NC(C)C)Oc1ccccc1C(=O)OC(C)C (stereo unspecified) | 6.16 µM (active) |  |  | 43.6 µM (active) | inactive |  | inactive |  | 30.6 µM (active) | -39.6% (inactive) |
| CCOP(=O)(Sc1ccccc1)Sc1ccccc1 | inactive | inactive |  | inactive |  | inactive |  | inactive |  |  |
| O=C(Nc1ccc(F)cc1F)c1cccnc1Oc1cccc(C(F)(F)F)c1 | inactive | inactive |  | inactive | inactive | inactive |  | inactive | inactive | 5% (inactive) |
| N#Cc1c2ccccc2cc2ccccc12 | inactive |  |  | inactive | inactive | inactive | inactive | inactive | inactive | 3.94% (inactive) |
| CCc1cccc(C)c1N(C(=O)CCl)[C@@H](C)COC | 49 µM (active) | inactive |  | inactive | inactive | inactive |  |  | 61.1 µM (active) | -67.3% (inactive) |
| Cc1cc(C2CC2)nc(Nc2ccccc2)n1 | inactive | inactive |  | 24.5 µM (active) | inactive | inactive |  |  | inactive | 13.7% (active) |
| CC1(C)[C@H](/C=C2\CCSC2=O)[C@@H]1C(=O)OCc1coc(Cc2ccccc2)c1 | inactive |  |  |  | inactive | inactive | inactive | inactive |  |  |
| Nc1nc(N)c(N)c(N)n1 | inactive | inactive | inactive | inactive | 49.2 µM (active) | inactive |  | inactive | inactive | 0.198% (inactive) |
| CNC(=O)/C=C(\C)OP(=O)(OC)OC | inactive | inactive | inactive | inactive | inactive |  |  | inactive | inactive | -0.497% (inactive) |
| c1ccc(N=NNc2ccccc2)cc1 | inactive | inactive | 92.9 µM (active) and 101 µM (active) | inactive | inactive |  |  | inactive | inactive | 51.9% (active) and 0.0484% (inactive) |
| N#Cc1c[nH]cc1-c1cccc2c1OC(F)(F)O2 | inactive |  |  | 6.92 µM (active) | inactive | inactive | inactive | inactive | 27.3 µM (active) | -48.5% (inactive) |
| c1csc(-c2ccc(-c3cccs3)s2)c1 | inactive |  | inactive | inactive | inactive | inactive | inactive | inactive |  |  |
| C[N+]1(C)[C@@H]2CC[C@H]1CC(OC(=O)C(CO)c1ccccc1)C2 (stereo partly specified) | inactive |  | inactive | inactive | inactive | 23.9 µM (active) | inactive | inactive |  |  |
| O=C(N[C@H]1N=C(c2ccccc2F)c2cccc3c2N(CC3)C1=O)c1cc2ccccc2[nH]1 | inactive |  | inactive | inactive | inactive | inactive | inactive | inactive |  |  |
| Brc1cccc(-c2ccccc2)c1 | inactive | inactive |  | inactive | inactive | inactive |  | inactive | inactive | -0.973% (inactive) |
| O=S1OCC2C(CO1)C1(Cl)C(Cl)=C(Cl)C2(Cl)C1(Cl)Cl (stereo unspecified) | 48.9 µM (active) |  | 101 µM (active) and 89.7 µM (active) | 21.9 µM (active) and 38.9 µM (active) | inactive | inactive | 89.9 µM (active) and 101 µM (active) | 54.9 µM (active) |  |  |
| [O]=[Cr](=[O])([OH])[O][Cr](=[O])(=[O])[OH] | 2.78 µM (active) and 12.3 µM (active) |  | 90.6 µM (active) | 4.41 µM (active) and 4.36 µM (active) | inactive |  | 101 µM (active) |  |  |  |
| Oc1ccc2[nH]cc(CCCCN3CC=C(c4ccccc4)CC3)c2c1 | inactive | inactive |  | 23.9 µM (active) |  | inactive |  | inactive | 29.8 µM (active) | -32.1% [at 42.5 µM] (inactive) |
| CC(O)C(=O)[O][Hg][c]1ccccc1 (stereo unspecified) | 1.38 µM (active) |  | 6.35 µM (active) | 0.977 µM (active) | inactive | 2.75 µM (active) |  | 2.45 µM (active) | 3.86 µM (active) | -80.9% (inactive) |
| CCOP(=S)(OCC)SC(CCl)N1C(=O)c2ccccc2C1=O (stereo unspecified) | inactive | inactive | inactive | inactive | inactive | inactive |  | inactive |  | -14.9% (inactive) |
